Screens as filed in PubChem.
An excerpt weighted towards active compounds, which were near 4.2% of everything screened.
D1 potentiator = enhances dopamine response at the human D1 receptor; 0.036% of 360,000 active; HEK293 TREx D1 cells, calcium flux, dopamine EC20 potentiation; potentiation, % at 10 µM; P21728; AID 504651; in the data active = potentiation above about 30%
D1 agonist = activates the human D1 dopamine receptor; P21728; activation, % at 2 µM; HEK293 T-REx D1 cells, calcium flux, agonist mode; AID 504660; 1% of 360,000 active; in the data active = activation above about 30%
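Tetracycline-induced HEK293 TREx D1 cells, force-coupled to calcium signalling, were dye-loaded with a no-wash calcium kit. Compound was pin-added after a 10 s baseline. Fluorescence was read kinetically at 1 cycle/s for 180 s, with calcium rises flagged as agonism.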
D1 antag = blocks dopamine activation of the human D1 receptor; P21728; HEK293 TREx D1 cells, calcium flux, dopamine EC80; stronger effect = lower value; activity change, negative = inhibition, % at 10 µM; 3.2% of 360,000 active; AID 504652; in the data active = activity change below about -30%
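Cells carrying a force-coupled, tetracycline-inducible human D1 receptor report calcium flux. Each well gets a 10 s baseline, compound with 180 s monitoring, then an EC80 dopamine stimulus with a second 180 s kinetic read.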
TRPV1 PAM = enhances activation of the human vanilloid receptor TRPV1; Q8NER1; TRPV1-expressing cells, Fluo-8 calcium influx, capsaicin EC20 potentiation; potentiation, % at 8.33 µM; 0.02% of 320,000 active; AID 540277; in the data active = potentiation above about 80%; inconclusive = between about 30% and that limit
Target sequence (Q8NER1 whole entry, looked up): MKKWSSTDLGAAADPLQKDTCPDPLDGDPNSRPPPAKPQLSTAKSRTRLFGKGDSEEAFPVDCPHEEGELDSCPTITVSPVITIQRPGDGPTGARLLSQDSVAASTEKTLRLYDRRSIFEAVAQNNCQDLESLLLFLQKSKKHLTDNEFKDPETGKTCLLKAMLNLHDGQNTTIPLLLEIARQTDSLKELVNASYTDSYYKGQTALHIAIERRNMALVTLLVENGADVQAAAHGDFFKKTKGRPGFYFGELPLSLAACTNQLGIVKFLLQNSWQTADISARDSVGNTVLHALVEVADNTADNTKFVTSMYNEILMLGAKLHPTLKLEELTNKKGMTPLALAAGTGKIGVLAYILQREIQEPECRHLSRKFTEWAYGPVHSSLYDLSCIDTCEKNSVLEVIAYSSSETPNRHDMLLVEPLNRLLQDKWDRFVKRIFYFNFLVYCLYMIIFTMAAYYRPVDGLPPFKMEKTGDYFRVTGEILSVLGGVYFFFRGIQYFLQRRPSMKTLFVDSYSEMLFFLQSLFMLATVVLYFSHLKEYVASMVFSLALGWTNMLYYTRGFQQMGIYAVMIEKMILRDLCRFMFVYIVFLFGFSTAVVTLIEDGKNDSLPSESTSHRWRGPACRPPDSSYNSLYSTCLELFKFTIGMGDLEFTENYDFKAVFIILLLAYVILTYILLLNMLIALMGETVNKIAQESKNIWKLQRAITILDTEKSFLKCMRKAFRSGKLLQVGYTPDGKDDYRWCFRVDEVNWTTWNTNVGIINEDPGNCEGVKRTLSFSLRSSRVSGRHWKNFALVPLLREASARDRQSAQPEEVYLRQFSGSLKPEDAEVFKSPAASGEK
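Fluo-8 calcium influx in TRPV1-expressing cells, kinetic read (ex 480/em 520 nm). Compound added and read 3 min for agonist activity, followed by capsaicin at EC20 final and 2 min further read for enhancement.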
TRPV1 agonist = human TRPV1 agonism | activation, % at 8.33 µM | TRPV1-expressing cells, Fluo-8 calcium influx, agonist mode | 0.19% of 320,000 active | Q8NER1 | AID 540275; in the data active = activation above about 80%; inconclusive = between about 30% and that limit
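Fluo-8 calcium influx in TRPV1-expressing cells, kinetic read (ex 480/em 520 nm). Compound added and read 3 min for agonist activity, followed by capsaicin at EC20 final and 2 min further read for enhancement.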
Each line names hits and unclear results; the compound was inactive in the other large screens; ! = a repeat was not active.

CC(=O)Nc1c(C)nn(-c2ccccc2)c1N1CCC(C(=O)Nc2ccc(F)cc2Cl)CC1	none (no result: TRPV1 PAM, TRPV1 agonist)
CCN(C(=O)Cn1c(C(=O)OC)cc2sccc21)c1cccc(C)c1	none (no result: TRPV1 PAM, TRPV1 agonist)
Cc1ccc(C)c(S(=O)(=O)N2CCN(C(=O)CSc3ccccc3F)CC2)c1	D1 agonist 31
CCN(CC)C(=O)CSc1nnc2[nH]c(=O)cc(C)n12	none (no result: D1 antag, TRPV1 PAM, TRPV1 agonist)
CCOC(=O)C1CCCN(C/C=C/c2ccccc2[N+](=O)[O-])C1 (stereo unspecified)	none
CC[C@H](C)[C@@H](C(=O)NCCCCCCCCCCC(=O)N1CCN(C(=O)OC(C)(C)C)CC1)n1cc(CCCCCNC(=O)OC(C)(C)C)nn1	D1 antag -31
COc1ccc(NC(=O)NCc2cccn2Cc2ccc(F)cc2)cc1OC	none (no result: TRPV1 PAM, TRPV1 agonist)
COc1ccc(-c2nc(CCNC(=O)c3cccs3)cs2)cc1OC	none (no result: TRPV1 PAM, TRPV1 agonist)
COc1ccccc1N1CCN(C(=O)Cn2ncc3c(=O)oc4ccccc4c32)CC1	none (no result: TRPV1 PAM, TRPV1 agonist)
CC(CNC(=O)Cn1c(-c2cccs2)cc2ccccc21)c1ccccc1 (stereo unspecified)	none (no result: TRPV1 PAM, TRPV1 agonist)
Cc1ccc(C)c(N2CCN(S(=O)(=O)c3cnc(N)nc3)CC2)c1	none (no result: TRPV1 PAM, TRPV1 agonist)
O=C(CN(Cc1ccc(F)cc1)C(=O)CCC(=O)Nc1nccs1)NCc1ccccc1	D1 antag -91
CC(=O)Nc1ccc(NC(=O)c2ccc(S(=O)(=O)N(C)c3ccccc3)cc2)cc1	none
O=C(COC(=O)CCCNC(=O)c1ccc(Cl)cc1)NCc1ccccc1Cl	D1 agonist 77
Cc1ccc(-c2cc(C(=O)O)c3ccccc3n2)s1	D1 antag -46
CN1CCN(C(=O)c2ccc3c(c2)N(C)C(=O)/C(=C/c2cccc(Cl)c2)S3)CC1	D1 antag -38
Cc1cc2c(s1)c1cnn(Cc3ccc(F)c(C)c3)c(=O)c1n2C	none (no result: TRPV1 PAM, TRPV1 agonist)
COc1ccc(NC(=O)NCCN2CCN(c3cccc(Cl)c3)CC2)cc1	D1 antag -61
Cn1cc(CN2CCC(C(O)c3cccs3)CC2)c(-c2cccc(Cl)c2)n1 (stereo unspecified)	D1 agonist 41
O=C(Cc1ccccc1)NCCSCc1ccccc1	none
CC(Oc1ccc(Br)cc1Cl)C(=O)Nc1ccncc1 (stereo unspecified)	D1 antag -34.5, TRPV1 agonist inconclusive
O=C(NCCc1csc(-c2cccnc2)n1)c1ccccc1	D1 antag -47!
CCOC(=O)C1=C(COC(=O)CC(C)c2ccccc2)NC(=O)NC1C (stereo unspecified)	none
CC(=O)Nc1ccc(CC(=O)O)cc1	D1 agonist 47
O=C(NCCCn1ccnc1)c1ccc2ccccc2c1	D1 antag -37
COc1ccc(-c2cn[nH]c2-c2ccc(OC)cc2O)cc1	none
CCOC(=O)c1ccc(NC(=O)CSc2nc(-c3cccs3)cc(C(F)(F)F)c2C#N)cc1	D1 agonist 50
O=C(O)CCCC(=O)Nc1nc(-c2ccc(F)cc2)cs1	none
O=C(CN1C(=O)NC2(CCCC2)C1=O)OCc1ccccc1	none
Cc1cccc(N(C(=O)c2nsc(Cl)c2Cl)C(C(=O)NC2CCCC2)c2ccc(O)cc2)c1C (stereo unspecified)	D1 antag -39.7, TRPV1 agonist inconclusive
COc1cccc(N=C2NC(=O)/C(=C/c3cc([N+](=O)[O-])ccc3O)S2)c1	D1 agonist 83
Cc1ccc(S(=O)(=O)N2CCN(Cc3ccccc3Cl)CC2)cc1	none (no result: TRPV1 PAM, TRPV1 agonist)
CC1=C(C(=O)Nc2cccc(C(F)(F)F)c2)C2(CCCCCC2)OC1=O	D1 agonist 32 (no result: TRPV1 PAM, TRPV1 agonist)
COc1cccc(N2CCN(C(=O)c3cccnc3)CC2)c1	D1 antag -39
CCCC12CN3CC(CCC)(CN(C1)C3c1c[nH]c3ccccc13)C2=O (stereo unspecified)	none (no result: TRPV1 PAM, TRPV1 agonist)
Cc1cc(C)cc(NC(=O)COC(=O)CC2CCCC2)c1	none
Cc1ccc(-c2ccc(SCC(=O)NC3CCCC3)nn2)cc1	D1 antag -31
COCc1cc(C)nc(SCc2ccc([N+](=O)[O-])cc2)c1C#N	D1 potentiator 44
O=C(CN1CCC(n2nnc3cc(F)ccc32)CC1)NC1CC1	D1 antag -48.6
COc1ccc(-c2ccc(SCC(=O)N3CCOCC3)nn2)cc1	D1 antag -31
COc1cccc(C2C=C(c3ccc(Br)s3)Nc3ncnn32)c1OC (stereo unspecified)	D1 agonist 48
Cc1cccc(Cn2c(COc3ccc(Cl)cc3)nc3ccccc32)c1	D1 agonist 32 (no result: TRPV1 PAM, TRPV1 agonist)
CC(C)(C)NS(=O)(=O)c1cccc(S(=O)(=O)c2cccc(S(=O)(=O)NC(C)(C)C)c2)c1	D1 antag -39.2
O=C(CSC1CC(=O)N(CCc2ccccc2)C1=O)Nc1cccc(Cl)c1 (stereo unspecified)	D1 agonist 33
CN1CCN(NC(=O)NC2CCCCC2)CC1	D1 antag -39.0
CCCNC(=O)COC(=O)c1cc(C)nc2ccccc12	none
CCOC(=O)c1c(-c2ccc(OC)cc2)csc1/N=C/C1C(=O)CCCC1=O	D1 antag -47
COc1ccc(N2CCN(C(=O)C(C)n3nc(C)c4sc5ccccc5c4c3=O)CC2)cc1 (stereo unspecified)	none (no result: TRPV1 PAM, TRPV1 agonist)
CC(C)c1ccc(OCC(O)CN2CCN(c3ccccc3)CC2)cc1 (stereo unspecified)	none
COc1ccc(NC(=O)C2C(=O)N(C)C3(C)CC2c2ccccc2O3)cc1 (stereo unspecified)	D1 antag -32
Cc1ccccc1CNC(=O)c1nn(-c2ccccc2F)nc1CO	none (no result: TRPV1 PAM, TRPV1 agonist)
COc1cc(OC)c2c(C)c(Cl)c(=O)oc2c1	D1 antag -36.3
COc1ccc(C(=O)C(CCCCC(CN(C)C)C(=O)c2ccc(OC)cc2)CN(C)C)cc1 (stereo unspecified)	D1 antag -40
COc1cc2c(cc1OC)C(c1ccc(F)cc1)N(c1ccccc1)C(=O)C2 (stereo unspecified)	none (no result: TRPV1 PAM, TRPV1 agonist)
O=C(Nc1ccc(Cl)cc1C(F)(F)F)C(Sc1nnc(-c2cccs2)o1)c1ccccc1 (stereo unspecified)	none
CCOc1cc(S(=O)(=O)n2ccnc2)ccc1Br	none
Cc1ccc(-c2nn(-c3cc(Cl)ccc3[N+](=O)[O-])c(=O)c3ccccc23)cc1C	D1 antag -49
CCc1ccc(/C=C2\Oc3c(ccc(O)c3CN3CCN(CCO)CC3)C2=O)cc1	D1 agonist 64
COc1ccc(CNCCC(c2ccc(OC(C)C)cc2)c2ccccc2OC)cc1 (stereo unspecified)	D1 agonist 35
Cc1ccc(CSCCNS(=O)(=O)c2ccc([N+](=O)[O-])cc2)cc1	none
O=C1c2[nH]nc(-c3ccc(F)cc3)c2C(c2ccccc2F)N1c1ccccc1 (stereo unspecified)	none (no result: TRPV1 PAM, TRPV1 agonist)
COC(=O)Cn1c(=O)c2c(nc3n2CCN3c2cccc(C)c2)n(C)c1=O	none (no result: TRPV1 PAM, TRPV1 agonist)
CSc1nc2ccc(S(=O)(=O)N3CCOCC3)cc2s1	none
Cc1cc(NC(=O)c2ccccc2)n(C(C)(C)C)n1	D1 antag -33
CCOC(=O)CNC(=O)Nc1cc(C(=O)NCc2ccccc2OC)ccc1N1CCCC1	none (no result: TRPV1 PAM, TRPV1 agonist)
